From PubChem BioAssay
HepG2 tox – HepG2 cytotoxicity, counter-screen for TGF-b inhibitors; Potency, µM (doses to about 46.1 µM), actives largely listed as cytotoxic; 410,000 tested, 0.76% active; AID 588856; HepG2 CAGA-GFP viability, ATP luminescence, 18 h
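CellTiter-Glo luminescence gave cytotoxicity after 18 hours at 37 degrees C. The cells were HepG2 CAGA-GFP in 1% FBS DMEM, stimulated with 500 pg/mL TGF-beta after compound addition. %Activity was normalised to no-cell wells (complete cell-killing) and DMSO (no toxicity), and curves were fitted and classified.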
DT40 TDP1 CPT – DT40-hTDP1 cell growth loss with CPT | chicken DT40 Tdp1-/-;hTDP1 cells + 20 nM CPT, ATP luminescence, 48 h | Potency, µM (doses to about 46.2 µM), hits mostly inhibitors | 420,000 tested, 12% active | AID 686979; note: nearly all actives have a fitted effect of over 55% in size
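Chicken DT40 Tdp1-/- cells complemented with human TDP1, 400 cells/well, exposed to compounds plus 20 nM camptothecin for at least 48 h at 37 C; viability read as ATP content by CellTiter-Glo luminescence.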
IL-1B inflam inh – inhibitors of inflammasome signaling (IL-1 beta secretion) | THP-1 LPS/ATP IL-1B secretion, AlphaLISA, 16 h; active compounds read low | activity change, % at 57.5 µM | 360,000 tested, 4.7% active | AID 743279; in the data active = activity change below about -50%; inconclusive = mostly about -30% to -49%
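THP-1 cells pretreated 1 hr with compounds (up to 57.5 uM final), then stimulated with LPS (250 ng/mL final) plus ATP (1.25 mM final); secreted IL-1B measured by AlphaLISA after 16 hr, decreased signal indicating inhibition.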
TDP1 cell noCPT – qHTS for Inhibitors of human tyrosyl-DNA phosphodiesterase 1 (TDP1): qHTS in cells in absence of CPT; DT40 Tdp1-/- hTDP1 cells, no CPT, ATP luminescence, 48 h; Potency, µM (highest dose often 46.2 µM), usual class: inhibitors; 420,000 tested, 15% active; note: nearly all actives have a fitted effect of over 55% in size
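No-CPT arm: Tdp1-/-;hTDP1 DT40 cells (400/well) plus compounds, incubated ≥48 hr at 37 °C. Readout CellTiter-Glo luminescence.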
TDP1 block – inhibitors of human tyrosyl-DNA phosphodiesterase TDP1; recombinant TDP1, AlphaScreen DNA substrate cleavage; Potency, µM (doses to about 130 µM), most hits filed as inhibitors; 350,000 tested, 0.28% active; AID 485290; note: nearly all actives have a fitted effect of over 40% in size
Target sequence (Q9NUW8 whole entry, looked up): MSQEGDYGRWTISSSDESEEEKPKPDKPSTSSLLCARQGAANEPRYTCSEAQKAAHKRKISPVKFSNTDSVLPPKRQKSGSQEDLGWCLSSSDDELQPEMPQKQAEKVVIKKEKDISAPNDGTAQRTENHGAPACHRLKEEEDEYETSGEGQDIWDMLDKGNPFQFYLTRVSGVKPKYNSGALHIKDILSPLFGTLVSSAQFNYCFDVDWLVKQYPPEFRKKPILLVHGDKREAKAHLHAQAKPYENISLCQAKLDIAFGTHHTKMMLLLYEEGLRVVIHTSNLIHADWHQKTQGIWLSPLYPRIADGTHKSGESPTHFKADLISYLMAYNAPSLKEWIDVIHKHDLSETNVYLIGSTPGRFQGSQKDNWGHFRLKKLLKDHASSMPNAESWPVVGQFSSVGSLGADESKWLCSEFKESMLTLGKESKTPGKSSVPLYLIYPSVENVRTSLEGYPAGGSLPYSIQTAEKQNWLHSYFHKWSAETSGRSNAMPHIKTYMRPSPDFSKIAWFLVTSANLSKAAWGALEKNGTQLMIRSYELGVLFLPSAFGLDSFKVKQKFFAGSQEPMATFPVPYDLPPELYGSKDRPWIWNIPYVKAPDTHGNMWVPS
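Recombinant human Tdp1 (E. coli-expressed, 1 nM final) preincubated with compounds 15 min at room temperature, then 5'-biotin/3'-phosphotyrosine-FITC DNA substrate (15 nM final) added for 5 min. AlphaScreen beads (10 ug/ml final) added 10 min; cleavage lowers signal.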
TGFb SMAD3 inh – TGF-b pathway inhibition; AID 588855; 410,000 tested, 1.2% active; HepG2 CAGA-GFP TGF-b/SMAD3 reporter, GFP fluorescence, 18 h; TGF-beta stimulated, 500 pg/mL final; Potency, µM (doses to about 46.1 µM), usual class: inhibitors; note: nearly all actives have a fitted effect of over 65% in size
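Per well, imaged GFP fluorescence of HEPG2 CAGA-GFP cells gives the signal; cells get compound, then TGF-beta (500 pg/mL final), 18 h at 37 degrees C; %Activity versus -TGF-beta and +DMSO controls.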
Numbers stand for hits; – = inactive; ? = inconclusive; · = no result given; [ ] = another dose, or the depositor's remark. Hits are enriched below; roughly 19% of the tested compounds scored in any of these assays. Unless noted, calls come from the whole dose curve; as a rule, active = well fitted curve in the direction sought with a large enough effect; inconclusive = small, poorly fitted or top-dose-only effect, or another doubt; inactive = no such curve, though single readings can be large; an effect the other way counts as inactive or inconclusive.

SMILES | HepG2 tox | DT40 TDP1 CPT | IL-1B inflam inh | TDP1 cell noCPT | TDP1 block | TGFb SMAD3 inh
COc1ccc2c3n(nc2c1)CCN=C3c1ccc(C)cc1 | – | 16µM | – | ? | · | –
CCn1c(C)nc2cc(C(=O)N/N=C(\C)c3ccc(OC)cc3O)ccc21 | – | 9.2µM | – | 10µM | – | ?
CC(OC(=O)CNC(=O)c1ccc(Cl)cc1)C(=O)NC1CCCCC1C (centres undefined) | – | – | – | – | – | –
COCCNC(=O)CCn1c(=O)c2cc(OC)c(OC)cc2n(CC(=O)Nc2ccc(F)c(Cl)c2)c1=O | – | – | · | – | – | –
Cc1noc(C)c1C(=O)N1CCC2(CC1)CN(c1ncccn1)C2 | · | – | · | – | · | ·
CC(=O)OCCCNc1cc(Sc2ccc(C)cc2)c2nonc2c1[N+](=O)[O-] | – | 2.9µM | -51 | 3.3µM | – | –
CCCSCCCNC(=O)CN1C(=O)COc2ccc(S(=O)(=O)N3CCCCCC3)cc21 | – | ? | · | ? | – | ?
Cc1ncc2c(c1CNC(=O)c1ccc3c(c1)OCO3)CCN(C(=O)/C=C/c1ccccc1Cl)C2 | · | –[9.04 µM] | · | – | · | ·
O=C(O)C1CCN(S(=O)(=O)c2cccc3nonc23)CC1 | – | – | – | – | – | –
COc1cccc(-c2nnc(SC(C(=O)c3c[nH]c4ccccc34)c3ccccc3)n2C)c1 (centres undefined) | – | 23µM | – | ? | – | ?
Cc1ccc(F)cc1C(=O)N1CCCC(C)(C(=O)NS(=O)(=O)C2CC2)C1 (centres undefined) | – | ? | – | 2.6µM | · | –
CCc1ccc(-c2[nH]nc3nc(-c4ccc(OC)cc4)cc(C(=O)NCCc4ccc(OC)c(OC)c4)c23)cc1 | – | ? | · | – | – | 10µM
Cc1nn(C)c(C)c1CCC(=O)N1CCCC(C(=O)c2cccc(OC(C)C)c2)C1 (centres undefined) | – | 18µM | – | ? | – | –
Cc1ccc(C)c(NC(=O)Nc2nnc(N(CC(C)C)CC(C)C)s2)c1 | – | ? | · | ? | – | ?
COc1ccccc1C1CC(c2ccccc2)Nc2ncnn21 (centres undefined) | – | 8.2µM | – | 23µM | – | –
Cc1ccc(C)c(NC(=S)NC(C)C(c2ccccc2)N2CCN(C)CC2)c1 (centres undefined) | – | ? | -61.8 | ? | – | –
Cc1ccc(S(=O)(=O)N(CC(O)Cn2c3ccccc3c3ccccc32)c2cccc(C(N)=O)c2)cc1 (centres undefined) | 11µM | · | · | · | · | 10µM
Cc1ccccc1CSCC(=O)NCCSc1ccccn1 | – | – | – | – | – | –
COc1ccc(NC(=O)Cc2nnc(SCC(=O)Nc3ccc(F)cc3)n2C)cc1 | – | – | – | – | – | –
O=C(NCc1ccco1)Nc1ccc(Br)cc1 | – | – | – | ? | – | –
CCc1ccc(CNC(=O)c2ccc3c(c2)c(C)c(C)n3Cc2ccccc2)cc1 | – | 18µM | · | ? | – | –
CCN1CCCC1CN(Cc1cc2ccc(C)cc2[nH]c1=O)C(=S)Nc1cccc(OC)c1 (centres undefined) | – | ? | -77.0 | 29.1µM | – | –
COCCN1CCN(C(=O)c2cnn(-c3nccc(-c4ccccc4OC)n3)c2-c2ccco2)CC1 | · | –[9.04 µM] | · | – | · | ·
C/C(=N\NC(=O)c1nnn(-c2nonc2N)c1CN(C)c1ccccc1)c1ccc(O)cc1 | – | – | – | – | – | –
COc1ccc(NC(=O)CCc2nnc3ccc(N4CCN(c5cccc(OC)c5)CC4)nn23)cc1 | – | ? | – | 14.6µM | · | –
SMILES | HepG2 tox | DT40 TDP1 CPT | IL-1B inflam inh | TDP1 cell noCPT | TDP1 block | TGFb SMAD3 inh
O=C(COc1cccc(C(F)(F)F)c1)Nc1ccc(S(=O)(=O)N2CCCCC2)cc1 | – | ? | ? | 26µM | · | ?
Cc1c(C(=O)N(C)C)sc2nc(-c3ccccn3)[nH]c(=O)c12 | – | – | – | ? | – | –
Oc1cc2cc(-c3csc(-c4ccc(F)cc4)n3)cc3c2n1CCC3 | – | ? | · | 20µM | · | –
Cc1cccc(NS(=O)(=O)c2ccc(OCC(=O)N3CCCC3)cc2)c1 | – | – | – | – | – | ?
CCOc1ccc2ncc(S(=O)(=O)c3ccccc3)c(N3CCC4(CC3)OCCO4)c2c1 | · | · | · | · | – | ·
Cc1cc2nc(-c3ccc(C#N)cc3)c(Cc3ccsc3)n2c(C)c1Br | · | 16µM | – | 16µM | · | ·
COc1ccc(-c2ccc3c(c2)c(-c2cccs2)c(-c2cc(OC)cc(OC)c2)n3C)cc1 | – | ? | – | 23µM | – | –
O=C(c1cccs1)N1C[C@@H](n2cc(-c3ccc(F)cc3)nn2)[C@H](O)C[C@@H]1c1ccc(Cl)cc1 | – | 13µM | – | 23.1µM | · | –
CCc1ccc(-c2nc(C(N)=O)c3[nH]c(=O)n(-c4ccccc4OC)c3n2)cc1 | – | 2.3µM | – | 2.6µM | – | –
